# Screening results deposited in PubChem BioAssay by NMMLSC.
# Bead autofluor: flagged as autofluorescent in microsphere protease counterscreen | compound autofluorescence counterscreen, microsphere flow cytometry; active compounds read high | fluorescence intensity (concentration not given with the values) | actives 3.1% (n = 360,000); in the data active = fluorescence intensity above about 16000; inconclusive = no clear call, values can overlap the other calls
# BoNT A protease: blocks Botulinum neurotoxin A light chain protease; multiplex microsphere protease substrate cleavage, flow cytometry; inhibition, % at 10 µM; actives 0.17% (n = 360,000); AID 588499; note: plate controls were buffer without enzyme for full effect and enzyme alone for no effect
# BoNT F protease: inhibitors of Botulinum neurotoxin F light chain protease | inhibition, % at 10 µM | actives 0.22% (n = 360,000) | Multiplex microsphere protease cleavage assay, flow cytometry; in the data active = inhibition above about 35%, passing the limit was not always enough; inconclusive = no clear call, values can overlap the other calls; note: plate controls were buffer without enzyme for full effect and enzyme alone for no effect
# Anthrax LF inh2: anthrax lethal factor protease inhibition; inhibition, % at 10 µM; AID 588501; multiplex microsphere protease cleavage assay, LF; P15917; actives 0.12% (n = 360,000); note: plate controls were buffer without enzyme for full effect and enzyme alone for no effect
# An asterisk follows results filed as active; ? = inconclusive. Only some compounds are listed: those with a hit (about 3.5% of all), similar ones and a draw of the others. Cut-off read from the data, not from the text of the source, unless noted: active = inhibition above about 30%; inconclusive = no clear call, values can overlap the other calls; inactive = below that.
SMILES,Bead autofluor,BoNT A protease,BoNT F protease,Anthrax LF inh2
Cn1c(C(=O)Nc2ccc3c(c2)OCCO3)cc2sccc21,16792*,-2,-7,-6
N/C(=N\OC(=O)c1ccc(Br)cc1)c1ccccc1,25293*,-5,-5,-2
COC(=O)c1ccccc1NC(=O)CN(C)Cc1ccccc1,1920,0,-2,-2
CCCOc1ccc(Cn2cnc3ccccc32)cc1,16239*,1,-2,0
CCn1c(SCC(=O)N/N=C/C=C\c2ccccc2[N+](=O)[O-])nc2ccccc21,22694*,?,-2,1
c1ccc2sc(NC3=NCN(C4CCCCCC4)CN3)nc2c1,19894*,0,0,-1
Cc1ccc(NC(=O)N/C=C/c2ccco2)cc1,22171*,1,4,-1
CC1(C(=O)NS(=O)(=O)c2ccc(Cl)s2)CCN1C(=O)C1(c2ccccc2)CCCC1 (configuration not stated),2836,0,-4,-1
CCOC(=O)c1ccc(NC(=O)N2CCN(C3CCCCC3)CC2)cc1,16368*,-1,-3,-3
CC(=O)c1cccc(N(CC(=O)Nc2ccc(F)cc2F)S(C)(=O)=O)c1,22378*,1,1,-4
Nc1ccn([C@@H]2O[C@H](C(=O)NCC(F)(F)F)[C@@H](O)[C@H]2O)c(=O)n1,5444,-1,2,3
CN(C)CCN(C)C1CN(Cc2ccccc2)S(=O)(=O)C1 (configuration not stated),6032,0,-12,-4
CCn1c(=O)cc(OCC(=O)NC2CCCCC2)c2ccccc21,16641*,-2,-3,0
CC(CC(=O)c1ccc(F)cc1)N1CCN(c2ccccc2)CC1 (configuration not stated),3558,0,-51,-16
CCN(CC)CC(=O)Nc1sc(C)cc1C(=O)c1ccc(C)cc1,4200,-2,?,-5
COC(=O)c1cc(=O)nc(NN=Cc2ccco2)s1,5858,0,-2,-4
Cn1c(=O)c2c(ncn2CC(=O)OCCCC(=O)c2ccc(Br)cc2)n(C)c1=O,2886,-1,-8,-4
C/C(=N\NC(=O)c1ccccc1)c1ccc2c(c1)OCO2,22585*,0,4,2
CCOC(=O)c1ccc2c(c1)N(CC(=O)N1CCCC1)C(=O)C(C)(C)O2,23746*,?,-4,-2
CC(=O)NCCn1c(SCC(=O)NCCC2=CCCCC2)nc2ccccc2c1=O,24653*,-5,-9,-3
CC1=C(C(=O)Nc2ccc(C(=O)NCCCN3CCCCC3)cc2)SCCO1,6696,-3,-7,-3
O=C(O)CSCc1cnn(-c2ccccc2)c1-n1cccc1,10818,0,-5,1
CCOC(=O)[C@]12CCCC=C1N(Cc1ccc(Cl)cc1Cl)C(=O)[C@H](CC(=O)NCCC(C)C)C2,4245,0,-5,-12
Cc1c(C(=O)Nc2cccc([N+](=O)[O-])c2)csc1-c1ccccc1,16284*,-1,-4,-8
CCCCn1nnnc1C(c1ccccc1)N1CCN(c2ccc(C)cc2)CC1 (configuration not stated),6311,-2,-1,-3
SMILES,Bead autofluor,BoNT A protease,BoNT F protease,Anthrax LF inh2
COc1ccc(NC(=O)C2(C)CCN2C(=O)c2ccc(C(C)(C)C)cc2)cc1OC (configuration not stated),3005,0,1,2
CCOC(=O)c1nnn(-c2nonc2N)c1CNc1ccccc1,5639,0,6,0
CCOc1cc(CNn2nnnc2N)ccc1OCC(=O)NC(C)(C)C,16985*,-2,-4,0
CC(C)NC(=O)c1noc2cc([N+](=O)[O-])ccc12,9065,0,-1,1
O=C(CCn1nnc2ccccc2c1=O)NCC1CCC(C(=O)O)CC1 (configuration not stated),24413*,-3,-1,-3
CCSc1ccccc1C(=O)NCc1ccc2c(c1)OCO2,17574*,-4,-9,-2
C=C(C)CSc1nc2sc3c(c2c(=O)n1C1CCCCC1)CCN(C)C3,7245,33*,-4,13
O=C(O)C(Cc1ccccc1)N1C(=O)C=CC1=O (configuration not stated),3835,0,5,-2
S=C1NC2=C(CCCC2)C2(CCCCC2)N1,3131,0,3,1
CN1CCC(OC(=O)COc2ccc(Br)cc2)CC1,3533,0,-9,-6
COCC(=O)N(C)C[C@@H]1Oc2ncc(Br)cc2C(=O)N([C@@H](C)CO)C[C@H]1C,3011,0,-10,0
